From the supplement of paper PMC8728848
The sample as a whole holds a higher share of the strongest signals than the screen did.

Legend:
Assay in all cases: glycan array binding signal (z-score within array); higher = stronger binding
Conditions in all cases: glycan notation: IUPAC condensed, linker removed
[1] = molecular target: GalNAc(b1-3)GlcNAc
Outline: (§1)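 The binding signal is a Z-score computed within each array and averaged over linkers. Arrays of the same protein sequence at different concentrations or buffers were also averaged together. Data originate from 3228 arrays in the Consortium for Functional Glycomics database, kept only where the protein sequence was available.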

[2] = molecular target: GalNAc(b1-4)GlcNAc
Outline: as §1

[3] = molecular target: GalNAc4S6S(b1-4)GlcNAc
Outline: as §1

[4] = molecular target: GlcA(b1-3)Gal
Outline: as §1

[5] = molecular target: GlcA(b1-6)Gal
Outline: as §1

[6] = molecular target: GlcNAc(a1-4)Gal(b1-4)GlcNAc(b1-3)Gal(b1-4)Glc
Outline: as §1

[7] = molecular target: GlcNAc(a1-4)Gal(b1-4)GlcNAc(b1-3)Gal(b1-4)[Fuc(a1-3)]GlcNAc(b1-3)Gal(b1-4)[Fuc(a1-3)]GlcNAc
Outline: as §1

[8] = molecular target: GlcNAc(b1-3)Gal(b1-4)GlcNAc
Outline: as §1

[9] = molecular target: GlcNAc(b1-3)Gal(b1-4)GlcNAc(b1-2)[GlcNAc(b1-3)Gal(b1-4)GlcNAc(b1-6)]Man(a1-6)[GlcNAc(b1-3)Gal(b1-4)GlcNAc(b1-2)Man(a1-3)]Man(b1-4)GlcNAc(b1-4)GlcNAc
Outline: as §1

[10] = molecular target: Man(a1-2)Man(a1-6)[Man(a1-3)]Man(a1-6)[Man(a1-2)Man(a1-2)Man(a1-3)]Man
Outline: as §1

[11] = molecular target: Neu5Ac(a2-3)Gal(b1-3)GlcNAc(b1-3)Gal(b1-3)GlcNAc
Outline: as §1

[12] = molecular target: Neu5Ac(a2-3)Gal(b1-3)[Fuc(a1-4)]GlcNAc
Outline: as §1

[13] = molecular target: Neu5Ac(a2-3)Gal(b1-4)GlcNAc(b1-2)Man(a1-3)[Neu5Ac(a2-6)Gal(b1-4)GlcNAc(b1-2)Man(a1-6)]Man(b1-4)GlcNAc(b1-4)GlcNAc
Outline: as §1

[14] = molecular target: Neu5Ac(a2-3)Gal(b1-4)GlcNAc(b1-3)Gal(b1-4)GlcNAc(b1-6)[Gal(b1-3)]GalNAc
Outline: as §1

[15] = molecular target: Neu5Ac(a2-3)Gal(b1-4)[Fuc(a1-3)]GlcNAc(b1-3)Gal
Outline: as §1

[16] = molecular target: Neu5Ac(a2-3)Gal(b1-4)[Fuc(a1-3)]GlcNAc6S
Outline: as §1

[17] = molecular target: Neu5Ac(a2-6)Gal(b1-4)GlcNAc(b1-2)[Neu5Ac(a2-6)Gal(b1-4)GlcNAc(b1-4)]Man(a1-3)[GlcNAc(b1-4)][Neu5Ac(a2-6)Gal(b1-4)GlcNAc(b1-2)[Neu5Ac(a2-6)Gal(b1-4)GlcNAc(b1-6)]Man(a1-6)]Man(b1-4)GlcNAc(b1-4)GlcNAc
Outline: as §1

[18] = molecular target: Neu5Ac(a2-6)Gal(b1-4)GlcNAc(b1-3)Gal(b1-4)GlcNAc(b1-3)Gal(b1-4)GlcNAc(b1-2)Man(a1-3)[Neu5Ac(a2-6)Gal(b1-4)GlcNAc(b1-3)Gal(b1-4)GlcNAc(b1-3)Gal(b1-4)GlcNAc(b1-2)Man(a1-6)]GalNAc
Outline: as §1

[19] = molecular target: Neu5Gc(a2-8)Neu5Gc(a2-3)Gal(b1-4)GlcNAc(b1-3)Gal(b1-4)GlcNAc
Outline: as §1

B1: AT3G44510(29) (Arabidopsis thaliana), F4J341 (protein)
chain: MEEHLQGRIKLHDGRYLAYKERGVPKDDAKFTIVLVHGFGSSKDMNFNVSQELVNEIGIYFVLYDRAGYGESDPNPKRSLKSEAYDVQELADGLEIGSRFYLIGISMGSYTVWSCLKHIPQRLAGVAMVAPVVNFRWPSIPKSLMPKDYRREVAKWSVWIANYFPGLLQWLVTQNMFSTTSMLEKNPVYFNDQDIEVLKHIKGFPMLTKEKLRERGVFGTLRSDFLVAFGDWDFDPADLPDPSLSGPEKGSSSVHIWQGYEDKVMPFQLQRCLCRKLPWIRYHEVPKGGHLIVHYDGICDAILKSLLLGEDLPMYKPKAVITEPA
glycan array binding signal (z-score) [1]: -0.421 | glycan array binding signal (z-score) [2]: 9.27 | glycan array binding signal (z-score) [3]: -0.488 | glycan array binding signal (z-score) [4]: 1.18 | glycan array binding signal (z-score) [5]: 0.079 | glycan array binding signal (z-score) [6]: 0.232 | glycan array binding signal (z-score) [7]: 1.31 | glycan array binding signal (z-score) [8]: 0.6 | glycan array binding signal (z-score) [9]: 2.5 | glycan array binding signal (z-score) [10]: -0.613 | glycan array binding signal (z-score) [11]: -0.556 | glycan array binding signal (z-score) [12]: -0.723 | glycan array binding signal (z-score) [13]: 2.04 | glycan array binding signal (z-score) [14]: -0.343 | glycan array binding signal (z-score) [15]: -0.706 | glycan array binding signal (z-score) [16]: 0.419 | glycan array binding signal (z-score) [17]: -0.785 | glycan array binding signal (z-score) [18]: 2.59 | glycan array binding signal (z-score) [19]: 0.206
